ERb coact inh = inhibitors of ERβ-SRC1 coactivator interaction, primary screen, biochemical, TR-FRET, ERβ LBD, SRC-1 peptide | TR-FRET ER-beta LBD / SRC1-Cy5 peptide binding; receptor agonist-loaded with 1 µM estradiol | inhibition, % at 25.6 µM | AID 633, 2007 | 86,000 compounds, 1.3% hits;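 active = compounds whose percent inhibition of the receptor-coactivator binding signal exceeds about 50% in the single-dose screen, limit read from the data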;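 also: 0% = receptor plus peptide wells without compound and 100% = peptide-only wells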
Smad3 inh = Smad3/FoxH1 peptide binding inhibitors, primary screen, biochemical, TR-FRET. Mothers against decapentaplegic homolog 3 (Homo sapiens), P84022. TR-FRET Smad3/Dy647-FoxH1 peptide binding, europium anti-His. inhibition, % at 25 µM. 88,000 compounds, 0.29% hits. AID 630, 2007;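 active = compounds that reduce the energy-transfer binding signal between the protein and its labelled peptide by more than half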;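 also: 0% = Smad3 plus labelled peptide maximal FRET and 100% = peptide-only background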
ERa coact pot = enhancers of ERα–SRC-1 coactivator binding, primary screen, biochemical, TR-FRET, ERα LBD, low estradiol; TR-FRET ERalpha-LBD/SRC-Cy5 coactivator binding, 2 h; 100 = basal binding, no effect; coactivator binding (% of control), % at 25.6 µM; 86,000 compounds, 1.3% hits; AID 639, 2007; in the data active = activity above about 200%;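 also: binding measured in presence of low estradiol as agonist stimulus; 0% = peptide alone without receptor and 100% = receptor with peptide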
Target sequence (P03372 whole entry, looked up, the tested form may be a part): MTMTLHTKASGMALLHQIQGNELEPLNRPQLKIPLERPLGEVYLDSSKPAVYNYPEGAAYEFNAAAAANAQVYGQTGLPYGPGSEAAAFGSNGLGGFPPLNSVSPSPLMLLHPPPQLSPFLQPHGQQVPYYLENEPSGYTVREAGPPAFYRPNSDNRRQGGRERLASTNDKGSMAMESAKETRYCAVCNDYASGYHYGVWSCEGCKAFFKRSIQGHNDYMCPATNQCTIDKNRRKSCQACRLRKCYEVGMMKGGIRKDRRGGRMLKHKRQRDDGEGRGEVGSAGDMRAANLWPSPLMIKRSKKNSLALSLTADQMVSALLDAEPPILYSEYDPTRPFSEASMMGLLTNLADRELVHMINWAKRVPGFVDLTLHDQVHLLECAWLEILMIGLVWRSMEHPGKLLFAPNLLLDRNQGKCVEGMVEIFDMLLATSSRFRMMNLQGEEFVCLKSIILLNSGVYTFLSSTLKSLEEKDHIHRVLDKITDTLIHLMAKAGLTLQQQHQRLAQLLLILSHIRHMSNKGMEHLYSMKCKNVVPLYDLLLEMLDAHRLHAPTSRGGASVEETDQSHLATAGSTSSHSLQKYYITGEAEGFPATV
MT1-MMP txn act = MT1-MMP promoter reporter activation – cell-based, luciferase luminescence, primary screen | HT1080 MT1-MMP promoter luciferase reporter, overnight; active compounds read high | activation factor at 10 µM | 86,000 compounds, 0.16% hits;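 active = activation factor of at least 2 for MT1-MMP transcription at 10 µM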
ERa coact inh = ERα–SRC-1 coactivator interaction inhibitors, primary screen, biochemical, TR-FRET, ERα LBD, estradiol-bound; TR-FRET ER-alpha LBD / SRC-1 peptide; 86,000 compounds, 1.7% hits; inhibition, % at 25.6 µM; in the data active = inhibition above about 50%;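 also: 0% = receptor plus peptide control and 100% = peptide only without receptor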
Candida biofilm = clotrimazole potentiators killing Candida biofilms, primary screen, with clotrimazole, Alamar Blue; C. albicans biofilm + clotrimazole; inhibition, % at 6 µM; 85,000 compounds, 0.14% hits;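 active = inhibition above 20%; inactive = inhibition below 20%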;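 also: preformed 24 hr biofilms exposed to compound for 48 hr; 0% = biofilm without compound and 100% = blank killed by clotrimazole plus chlorhexidine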
* marks the source's active call; other numbers are inactive results; . = no result shown; [ ] = remark or other dose. Hits are enriched below; roughly 3.8% of the tested compounds scored in any of these assays.

SMILES	ERb coact inh	Smad3 inh	ERa coact pot	MT1-MMP txn act	ERa coact inh	Candida biofilm
CCOC(=O)c1c(C)oc2c1c1c(c3ccccc32)OCN(Cc2cccnc2)C1	38	1	139	1.9	34	6
c1cc(-c2nc3ccccc3o2)nc(-c2nc3ccccc3o2)c1	29	8	248*	0.8	12	6
CCN(CC)CC[n+]1ccc2c(C)c3[nH]c4ccccc4c3c(C)c2c1	.	12	.	.	.	.
COC(=O)/C(=C\Nc1ccc(Cl)c2ccccc12)c1ncc(C(F)(F)F)cc1Cl	14	5	107	1.2	55*	-2
COc1cccc(-n2nnc3c(=O)n(Cc4ccc(F)cc4)cnc32)c1	-2	-10	109	1.2	-2	3
Cc1cc2c(=O)n(Cc3ccco3)c(SCC(=O)N3CCCc4ccccc43)nc2s1	-1	8	106	0.8	7	5
Fc1ccccc1Cn1nnc(-c2ccc3c(c2)OCO3)n1	-1	11	94	1.4	1	-2
Cc1ccc2nc(/C(C#N)=C\c3ccc(N4CCCCC4)c([N+](=O)[O-])c3)[nH]c2c1	36	6	74	1.2	82*	4
COc1ccc(-c2cn3c(C)c(C(=O)Nc4cccc(NC(C)=O)c4)sc3n2)cc1	21	-2	158	1.1	22	8
Cc1ccc(S(=O)(=O)C(C#N)c2nc3ccccc3nc2N2CCCCC2)cc1 (configuration not stated)	3	-11	60	.	4	4
C[N@@+]1(CC[N@+]2(C)CCC[C@@H]2c2cccnc2)CCC[C@@H]1c1cccnc1	.	91*	.	.	.	.
CCc1cc2ccc(OC)cc2nc1SCC(=O)Nc1cc(C)on1	25	-14	205*	1.1	24	-5
CCC(C(=O)NCc1ccco1)n1nc(-c2ccc(OC)cc2)ccc1=O (configuration not stated)	37	-2	227*[fluorescence artefact?]	1.2	42	.
CC(C)c1cc(N2CCN(C(=O)c3ccco3)CC2)n2c(nc3ccccc32)c1C#N	-4	-7	112	1	-4	5
Cc1c(C(=O)Nc2ccncc2)sc2nc(-c3ccc(F)cc3)cn12	7	5	367*[fluorescence artefact?]	1	-6	32*
O=C(Nc1nnc(-c2ccco2)s1)C1CC1	18	4	94	1.8	0	5
Cc1ccc(NC(=O)COc2ccc(-n3cnnn3)cc2)cc1C	69*	10	52	1.4	74*[fluorescence artefact?]	5
Cc1c(Cl)cc(C(C)(C)C)c(O)c1Cc1c(C)c(Cl)cc(C(C)(C)C)c1O	.	16	.	.	.	.
Cc1cc(C)c2c(SCc3ccc(Cl)cc3Cl)nc(N)nc2n1	.	-2	.	.	.	.
CCOC(=O)c1sc2nc(CC(=O)OC)nc(NCCN(CC)CC)c2c1C	11	-8	109	1	-1	3
COC(=O)[C@@H]1C[C@H]2CC[C@H](O)C[C@H]2N1Cc1ccc(C)s1	.	.	.	1	.	.
O=C(c1cc2ncc(Br)cn2n1)N1CCOCC1	58*	9	36	.	49	-1
O=c1[nH]c(CN2CCN(c3ccccc3Cl)CC2)nc2ccsc12	1	8	104	1.1	-6	-2
Cc1ccc(-n2c(=O)c(C#N)cc3c(=O)n4cccc(C)c4nc32)cc1	52*	15	140	1.1	62*	1
CCOC(=O)CC1(CC(=O)OCC)NC(=O)c2c(C)sc(C(=O)OCC)c2N1	4	9	105	1.6	0	13
SMILES	ERb coact inh	Smad3 inh	ERa coact pot	MT1-MMP txn act	ERa coact inh	Candida biofilm
COc1ccccc1OCc1nnc(SCCN2CCOCC2)o1	-7	2	148	1.1	-6	7
C=CCNc1nc(N)c(C(=O)Nc2cc(C)on2)s1	1	6	116	1.2	2	5
CCn1c(=O)cc(C(=O)OC)sc1=Nc1ccc(F)c(F)c1	95*[fluorescence artefact?]	3	82	1	-8	8
CC(=O)Nc1nc(N)n(-c2ccccc2)n1	-23	1	106	1.3	-16	8
CC1(C)Cc2c(sc(NC(=O)c3ccc(Br)o3)c2C#N)CO1	-7	7	112	2.3*	-4	.
O=c1c2cc(N3CCOCC3)ccc2[nH]c(=S)n1Cc1ccco1	51*	5	99	1.4	47	9
Cc1ccc(-n2nc(C)c3c(-c4cccs4)c(C#N)c(N)nc32)cc1	19	6	210*[fluorescence artefact?]	1.2	10	3
Cc1cc(S(=O)(=O)N(C)CCc2ccccc2)ccc1-n1cnnn1	1	7	124	1	5	6
O=C1CC[C@](CCc2nc3ccccc3[nH]2)(c2ccccc2)C(=O)N1	.	3	.	.	.	.
CC1=C(C(=O)OC(C)C)C(c2ccco2)NC(=O)N1 (configuration not stated)	55*[fluorescence artefact?]	11	56	0.9	35	3
O=C(CSc1nc2c([nH]c3ccccc32)c(=O)n1-c1ccccc1)N1CCOCC1	-5	10	141	1	3	1
C[N+](C)(C)c1nc(N)nc2c1ncn2[C@H]1O[C@@H](CO)[C@H](O)[C@H]1O	.	-2	.	.	.	.
NC(=O)/N=C(\N)NC(=O)c1ccccc1	.	4	.	.	.	.
Cc1ccc2nc(N3CCN(Cc4nnnn4Cc4ccccc4)CC3)c(C#N)cc2c1	30	-4	372*[fluorescence artefact?]	1.2	39	0
N#Cc1c(NCCN)nc(NCc2ccccc2)c2c1CCN(Cc1ccccc1)C2	38	13	96	1.1	79*	5
CN=C1SC(CC(=O)Nc2ccc(C(C)=O)cc2)C(=O)N1C (configuration not stated)	71*	0	52	1	79*	-2
Clc1ccc(-c2nc(-c3ccccn3)no2)cc1Cl	17	-3	265*	0.5	27	6
Cc1ccc2c(c1)C(=O)CCN2	-6	3	106	1.1	-9	6
O=C1CCNc2cc3ccccc3cc21	78*[fluorescence artefact?]	10	21	1.2	82*[fluorescence artefact?]	3
COc1ccc(C2SCC(C(=O)NCc3ccc(F)cc3)N2C(C)=O)cc1 (configuration not stated)	7	-5	513*[fluorescence artefact?]	.	-7	4
O=C(O)CCCNC(=O)OCc1ccccc1	-4	12	108	1.1	-5	3
Cc1cc(S(=O)(=O)N(Cc2ccccc2)Cc2ccc(N(C)C)cc2)ccc1-n1cnnn1	14	-1	211*	1	14	4
